Results on 26 compounds are retold here after PubChem BioAssay (Tox21).

Unmarked numbers belong to inactive results. Records with an inconclusive call do not appear. The source made the active and inactive calls. Unless noted, the call rests on the fitted dose curve; in most records, active means well fitted curve in the direction sought with a large enough effect in the repeat runs; inconclusive means weak or mixed curves; inactive means no such curve, though single readings can be large; an effect the other way counts as inactive or inconclusive.

Assay [1] is described as follows: qHTS assay to identify small molecule agonists of the estrogen receptor alpha (ER-alpha) signaling pathway in the presence of an antagonist - cell viability counter screen (AID 1259386).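 Further: series mostly up to about 92 µM; cells exposed to compounds for 22 h at 37 °C before the viability read; nearly all actives have a fitted effect of over 30% in size.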 In a few lines:
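Steps: 5-day stripped-FBS culture; seed and incubate 24hr; add ICI-182,780 (10.0nM final); pin 15-point compound titration; incubate 22hr at 37C; add CellTiter-Fluor at 21hr; read fluorescence.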

The target of assay [2] is Progesterone receptor (Homo sapiens) (UniProt P06401). Nature of the assay: qHTS assay to identify small molecule agonists of the progesterone receptor (PR) signaling pathway (AID 1346784; calls by dose curve; further: nearly all actives have a fitted effect of over 30% in size). In a few lines: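 Agonist mode, quantitative HTS format in a HEK 293T line expressing a UAS-controlled beta-lactamase reporter; 16 hr compound exposure at 37C in 2% charcoal-stripped FBS, then LiveBLAzer B/G FRET fluorescence.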
Progesterone receptor (Homo sapiens), sequence (P06401 whole entry, looked up): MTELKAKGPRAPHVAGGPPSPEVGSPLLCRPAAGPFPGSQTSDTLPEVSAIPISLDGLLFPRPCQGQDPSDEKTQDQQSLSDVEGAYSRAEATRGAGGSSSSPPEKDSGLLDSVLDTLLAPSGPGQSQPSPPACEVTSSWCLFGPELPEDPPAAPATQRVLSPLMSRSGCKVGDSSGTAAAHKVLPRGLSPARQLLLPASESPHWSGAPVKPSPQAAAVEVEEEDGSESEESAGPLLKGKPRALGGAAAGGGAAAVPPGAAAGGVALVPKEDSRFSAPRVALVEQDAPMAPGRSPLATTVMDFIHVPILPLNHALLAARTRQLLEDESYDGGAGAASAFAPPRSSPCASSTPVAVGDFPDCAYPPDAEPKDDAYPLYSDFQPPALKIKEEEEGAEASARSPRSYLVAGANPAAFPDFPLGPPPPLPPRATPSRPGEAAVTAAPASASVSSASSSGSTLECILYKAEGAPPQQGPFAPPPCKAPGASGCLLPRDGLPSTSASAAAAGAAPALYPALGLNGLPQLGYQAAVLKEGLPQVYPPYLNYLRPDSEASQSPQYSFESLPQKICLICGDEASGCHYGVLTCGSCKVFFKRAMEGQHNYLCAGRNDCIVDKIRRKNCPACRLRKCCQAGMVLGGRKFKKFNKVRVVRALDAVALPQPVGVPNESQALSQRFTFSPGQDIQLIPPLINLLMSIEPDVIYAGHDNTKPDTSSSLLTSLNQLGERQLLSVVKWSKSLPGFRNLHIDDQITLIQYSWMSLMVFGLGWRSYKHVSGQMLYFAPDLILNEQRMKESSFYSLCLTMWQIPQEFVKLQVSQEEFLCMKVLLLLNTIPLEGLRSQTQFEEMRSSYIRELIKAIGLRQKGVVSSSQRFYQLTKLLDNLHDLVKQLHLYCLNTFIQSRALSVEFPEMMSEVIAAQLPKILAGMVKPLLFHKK
In general terms: qHTS replaces the single test concentration by a dilution series.

Assay [3] has the same target. Nature of the assay: qHTS assay to identify small molecule antagonists of the progesterone receptor (PR) signaling pathway (AID 1346795; active means well fitted inhibition curve with a large enough effect in the signal ratio in the repeat runs, not every such curve was filed as active; the % refers to the signal ratio; further: potency means the concentration at half of the fitted maximal effect). In a few lines:
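HEK293T PR-UAS-bla reporter cells in charcoal-stripped serum (2%) received compound after a 6 hr settling period, followed by R5020 agonist at 1 nM final; 16 hr incubation preceded the FRET substrate step and fluorescence measurement.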

A short description of assay [4]: qHTS assay to identify small molecule antagonists of the progesterone receptor (PR) signaling pathway - cell viability counter screen (AID 1346798). Further: series mostly up to about 92 µM; nearly all actives have a fitted effect of over 50% in size. In a few lines: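 Same-well multiplex: after 16 hr at 37C with compound and R5020 stimulation, HEK293T cells carrying a UAS-bla reporter received LiveBLAzer substrate (2 hr RT), then CellTiter-Glo (30 min RT) for luminescent viability.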

Assay [5] is described as follows: qHTS assay to identify small molecule agonists of the progesterone receptor (PR) signaling pathway - cell viability counter screen (AID 1346799; calls by dose curve; further: nearly all actives have a fitted effect of over 45% in size). Put shortly:
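Counter screen for cytotoxicity: compound-treated PR-UAS-bla HEK293T cells (16 hr, 37C, 5% CO2) were assayed with CellTiter-Glo, luminescence measured after 30 min at room temperature.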

A short description of assay [6]: qHTS assay to identify small molecule antagonists of the TGF-beta/Smad signaling pathway - cell viability counter screen (AID 1346824). Further: nearly all actives have a fitted effect of over 50% in size. Put shortly:
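SBE-bla HEK 293T cells were plated overnight at 37 C, then given compounds in DMSO plus TGF-beta1 (added as 0.25 ng/mL solution) for 5 hr. After the bla read, CellTiter-Glo was added to the same wells and luminescence read after 30 min at room temperature.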

Assay [7] in a line: qHTS assay to identify small molecule agonists of the TGF-beta/Smad signaling pathway - cell viability counter screen (AID 1346829). Further: top concentration of the series differs between compounds; nearly all actives have a fitted effect of over 45% in size. Put shortly: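 Luminescence from CellTiter-Glo, read after a 30 min room-temperature incubation, gives cell viability of SBE-bla HEK 293T cells treated 5 hr with compounds at 37 C.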
Assay [8] is described as follows: qHTS assay to identify small molecule agonists of the TGF-beta/Smad signaling pathway (AID 1346859; active means well fitted activation curve with a large enough effect in the signal ratio in the repeat runs, not every such curve was filed as active; the % refers to the signal ratio; further: series mostly up to about 77 µM). In a few lines: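 Smad-responsive beta-lactamase reporter cells (HEK 293T) received compounds from DMSO stocks after overnight attachment, were incubated 5 hr, then treated 2 hr with FRET substrate before dual-emission fluorescence measurement (405 nm excitation).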

Assay [9] deals with Thyrotropin-releasing hormone receptor (Homo sapiens) (UniProt P34981). Nature of the assay: qHTS assay to identify small molecule antagonists of the thyrotropin-releasing hormone receptor (TRHR) signaling pathway (AID 1346877; active means well fitted inhibition curve with a large enough effect in the repeat runs, not every such curve was filed as active; further: series mostly up to about 51 µM). In a few lines: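 Human TRHR in HEK293 cells; inhibition of the intracellular calcium rise triggered by 1 nM TRH was followed by fluorescence over 3 min. Compounds were run at 15 concentrations, three replicates each.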
Thyrotropin-releasing hormone receptor (Homo sapiens), sequence (P34981 whole entry, looked up): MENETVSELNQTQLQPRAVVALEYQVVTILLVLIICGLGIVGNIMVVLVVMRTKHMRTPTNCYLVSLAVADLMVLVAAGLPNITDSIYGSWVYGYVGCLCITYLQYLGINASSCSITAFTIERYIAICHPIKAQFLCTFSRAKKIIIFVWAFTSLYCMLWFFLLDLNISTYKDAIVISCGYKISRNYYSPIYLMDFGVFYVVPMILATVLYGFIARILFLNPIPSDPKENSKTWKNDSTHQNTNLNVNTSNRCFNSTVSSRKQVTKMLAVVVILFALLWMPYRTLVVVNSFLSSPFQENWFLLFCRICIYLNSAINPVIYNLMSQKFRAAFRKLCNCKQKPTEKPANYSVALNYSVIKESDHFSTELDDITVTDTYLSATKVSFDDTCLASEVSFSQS

Assay [10] has the same target. Kind of assay: qHTS assay to identify small molecule agonists of the thyrotropin-releasing hormone receptor (TRHR) signaling pathway (AID 1346891; calls by dose curve;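 further: HEK293 cells expressing TRHR with calcium dye readout; series mostly up to about 58 µM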). In a few lines: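 Agonist-mode calcium mobilisation screen: TRHR-transfected HEK293 cells cultured overnight (18 h), dye-loaded for 2 h at 37 °C, exposed to compounds, and monitored by fluorescence for 3 min.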
On the % scale 0 is the no-effect control and ±100 the full control effect.

Consider `CCOC(C)OCC`, for which the Potency result in assay [1], in [2], in assay [3], in assay [4] and in assay [5] was “inactive” throughout. Further, the outcome in assay [6], in assay [7], in assay [8], in assay [9] and in assay [10] was inactive.
Consider `CC(=O)c1cccnc1`, for which the Potency entry in assay [1], in assay [2], in assay [3], in assay [4] and in assay [5] was “inactive” each time. Besides, the call in assay [6], in assay [7] and in [8] was inactive.
Regarding `CC(O)CN` (configuration not stated), the Potency entry in assay [1], in assay [2], in assay [3], in [4] and in [5] was “inactive” throughout. Also, the result in assay [6], in assay [7], in assay [8], in assay [9] and in assay [10] was inactive.
In the case of `CCCOC(C)=O`, the Potency result in assay [1], in assay [2], in assay [3], in assay [4] and in assay [5] was “inactive” each time. The call in assay [6], in [7], in assay [8], in assay [9] and in [10] was inactive.
Turning to `Nc1ccc(C(=O)Oc2ccccc2)c(O)c1`, the Potency entry in assay [1], in assay [2], in [4] and in [5] was “inactive” each time. Besides, the Potency in assay [3] was 23.7 µM (active). Further, the compound was called inactive in assay [6], in assay [7], in assay [8], in assay [9] and in [10].
Consider `CC(C)(C)NCC(O)COc1ccc(NC(=O)NC2CCCCC2)cc1` (configuration not stated), for which the Potency result in assay [1], in assay [2], in assay [3], in [4] and in [5] was “inactive” each time. In addition, the compound was called inactive in [6], in assay [7], in assay [8], in assay [9] and in assay [10].
For the compound `[O-][n+]1ccc(Cl)cc1`, the Potency entry in [1], in [2], in assay [3], in [4] and in assay [5] was “inactive” in each case. For the same compound, the compound was called inactive in assay [6], in assay [7] and in assay [8].
As for `CC1(C)CC(O)CC(C)(C)N1[O]`, the Potency result in assay [1], in [2], in assay [3], in [4] and in [5] was “inactive” in each case. Also, the result in [6], in assay [7], in assay [8], in [9] and in assay [10] was inactive.
`CCCCCCCCCCCCSC#N`: the Potency entry in assay [1], in [2], in assay [3], in assay [4] and in [5] was “inactive” each time. Moreover, the outcome in [6], in assay [7] and in [8] was inactive.
As for `O=C(O)CNc1ccccc1`, the Potency result in [1], in assay [2], in assay [3], in assay [4] and in assay [5] was “inactive” throughout. The outcome in assay [6], in assay [7], in assay [8], in assay [9] and in assay [10] was inactive.
As for `COc1ccc(/C(C)=C/C(=O)O)c(OC)c1`, the Potency entry in [1], in assay [2], in assay [3], in [4] and in assay [5] was “inactive” in each case. Moreover, the compound was classed as inactive in [6], in [7] and in [8].
Consider `O=C(Cl)c1cc(Cl)cc(Cl)c1`, for which the Potency entry in assay [1], in [2], in assay [3], in assay [4] and in [5] was “inactive” each time. Further, the compound was classed as inactive in assay [6], in [7], in assay [8], in assay [9] and in assay [10].
Consider `C[Si](C)(C)O[Si](C)(C)O[Si](C)(C)C`, for which the Potency entry in assay [1], in assay [2], in assay [3], in assay [4] and in assay [5] was “inactive” each time. Besides, the compound was classed as inactive in assay [6], in assay [7], in assay [8], in assay [9] and in assay [10].
`C=C[Si](OCC)(OCC)OCC`: the Potency result in assay [1], in assay [2], in assay [3], in assay [4] and in [5] was “inactive” in each case. The call in assay [6], in assay [7], in assay [8], in [9] and in assay [10] was inactive.
Take `C=C[Si]1(C)O[Si](C)(C=C)O[Si](C)(C=C)O[Si](C)(C=C)O1` (configuration not stated): the Potency result in assay [1], in [2], in assay [3], in assay [4] and in assay [5] was “inactive” in each case. For the same compound, the outcome in assay [6], in assay [7], in assay [8], in assay [9] and in assay [10] was inactive.
In the case of `Cc1cc(SC2=C(O)C[C@@](CCc3ccc(N)cc3)(C(C)C)OC2=O)c(C(C)(C)C)cc1CO`, the Potency entry in [1], in [2], in assay [3], in [4] and in assay [5] was “inactive” in each case. Further, the compound was called inactive in assay [6], in assay [7], in assay [9] and in assay [10].
On to `O=Cc1ccc([N+](=O)[O-])cc1`, for which the Potency result in assay [1], in assay [2], in assay [3] and in [4] was “inactive” in each case. The outcome in assay [6], in assay [7] and in assay [8] was inactive.
Consider `O=[N+]([O-])c1cccc(I)c1`, for which the Potency result in assay [1], in [2], in assay [3] and in assay [4] was “inactive” in each case. For the same compound, the outcome in assay [6], in [7] and in assay [8] was inactive.
Regarding `S=c1[nH][nH]c(=S)s1`, the Potency result in assay [1], in assay [2], in [3], in assay [4] and in assay [5] was “inactive” throughout. In addition, the result in [7], in assay [8], in assay [9] and in [10] was inactive.
Turning to `C1CCN(CN2CCCCC2)CC1`, the Potency entry in assay [1], in [2], in [3], in assay [4] and in assay [5] was “inactive” in each case. The result in assay [6], in assay [7], in [8], in [9] and in assay [10] was inactive.
Consider `O=C(O)c1ccc2c(c1)nc(C(=O)NC1CCN(C3CC3)CC1)n2Cc1cc(-c2ccc(Cl)s2)on1`, for which the activity change, negative = cytotoxicity in assay [1] is 7.53% [at 19 µM]; in [4], -14.4% [at 18.9 µM]; in [5], -20.4% [at 19 µM]; in assay [7] it was 20.2% [at 15.8 µM]. Besides, the values for the activation in assay [2] and in assay [10] were 1.53% [at 19 µM] and 2.01% [at 11.8 µM], respectively. Moreover, the activity change, negative = inhibition in assay [3] is -15.4% [at 18.9 µM]. In addition, the viability change, negative = cytotoxic in assay [6] was 0.205% [at 15.8 µM]. For the same compound, the activity, negative = inhibition in assay [9] is 0.0336% [at 10.5 µM].
Take `O=C(O)c1cc(C(=O)O)c(C(=O)O)cc1C(=O)O`: the Potency result in assay [1], in assay [2], in [3] and in assay [4] was “inactive” throughout. Moreover, the compound was called inactive in [6], in assay [7] and in assay [8].
As for `FC1(F)C(F)(F)C(F)(F)C2(F)C(F)(C1(F)F)C(F)(F)C(F)(F)C1(F)C(F)(F)C(F)(F)C(F)(F)C(F)(F)C12F` (configuration not stated), the Potency result in [1], in assay [2], in assay [3], in assay [4] and in [5] was “inactive” each time. Further, the result in assay [7] and in assay [8] was inactive.
Consider `CCC1=C(C)CN(C(=O)NCCc2ccc(S(=O)(=O)NC(=O)NC3CCC(C)CC3)cc2)C1=O` (configuration not stated), for which the Potency result in [1], in assay [2], in [3], in assay [4] and in [5] was “inactive” in each case. The compound was classed as inactive in assay [7], in assay [9] and in [10].
Regarding `CCCC(=O)OCCC(C)C`, the Potency result in assay [1], in [2], in assay [3], in assay [4] and in assay [5] was “inactive” throughout. Moreover, the outcome in assay [6], in assay [7], in [8], in assay [9] and in [10] was inactive.
On to `O=C(O)c1ccccc1-n1cc(C(=O)O)c(=O)c2cc(Nc3c(F)cc(F)cc3Cl)c(Cl)cc21`, for which the Potency entry in assay [1], in assay [2], in assay [3] and in assay [4] was “inactive” throughout. Besides, the compound was classed as inactive in assay [6], in assay [7] and in assay [8].
